# Values joined by “and” are separate entries in the source; they are usually repeats but may differ in a detail not shown here. Identical values can stand only once. Results filed as inconclusive are left out. A call without a number means that no potency is given here. A structure can be active in one record and inactive in another. Active and inactive are the calls of the source. Calls come from the whole dose curve; as a rule, active = well fitted curve in the direction sought with a large enough effect in the repeat runs; inconclusive = weak or mixed curves; inactive = no such curve, though single readings can be large; an effect the other way counts as inactive or inconclusive.
# Experiments:
# [1] = Human pregnane X receptor (PXR) small molecule agonists, qHTS cell viability counter screen (AID 1346977); note: nearly all actives have a fitted effect of over 50% in size; note: potency is the fitted concentration of half-maximal effect
# Outline: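 Fluorescence read-out (CellTiter-Fluor) of viability in PXR-Luc HepG2 cells, multiplexed with the luciferase agonist read. Compounds in DMSO added after 5hr plating; 24hr total exposure at 37C, 5% CO2.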
# [2] = Caspase-3/7 induction in HepG2 cells by small molecules, qHTS assay (AID 1346978); note: nearly all actives have a fitted effect of over 15% in size
# Outline: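 Wild-type HepG2 cells (2,000/well) were settled 5 h at 37 C, 5% CO2, then exposed to compounds in DMSO for 17 h. Caspase-3/7 activity was read by luminescence 30 min after adding Caspase-Glo 3/7 reagent at room temperature.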
# [3] = Caspase-3/7 induction in CHO-K1 cells by small molecules, qHTS cell viability counter screen (AID 1346979); note: nearly all actives have a fitted effect of over 35% in size; note: potency is the fitted concentration of half-maximal effect
# Outline: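 CHO-K1 wt, 1,500 cells/well; 5hr pre-incubation 37C/5% CO2; compound pin transfer (DMSO); 16hr exposure; CellTiter-Fluor added, 1hr, fluorescence read.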
# [4] = Caspase-3/7 induction in CHO-K1 cells by small molecules, qHTS assay (AID 1346980); note: nearly all actives have a fitted effect of over 15% in size; note: potency is the fitted concentration of half-maximal effect
# Outline: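 Wild-type cells were seeded at 1,500 per well and settled 5 hr at 37 C, 5% CO2, then exposed to DMSO-dissolved compounds for 17 hr. Caspase-Glo 3/7 reagent was added, and luminescence was read after 30min at room temperature.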
# [5] = Caspase-3/7 induction in HepG2 cells by small molecules, qHTS cell viability counter screen (AID 1346981); note: nearly all actives have a fitted effect of over 30% in size; note: potency is the fitted concentration of half-maximal effect
# Outline: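 Viability determined by CellTiter-Fluor fluorescence in HepG2 wells also used for the luminescent Caspase-Glo 3/7 read. Compounds were present for 16 hr at 37 C, 5% CO2 before reagent addition.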
# [6] = molecular target: Nuclear receptor subfamily 1 group I member 2 (Homo sapiens) (UniProt O75469); assay: Human pregnane X receptor (PXR) small molecule agonists, qHTS assay (AID 1346982); note: nearly all actives have a fitted effect of over 35% in size; note: potency is the fitted concentration of half-maximal effect
# Outline: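 Compound-induced hPXR transactivation of a CYP3A4 luciferase reporter was scored in HepG2 PXR-Luc cells over 24 hr at 37 C, 5% CO2, by luminescence.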
# [7] = molecular target: Cytochrome P450 2C19 (Homo sapiens) (UniProt P33261); assay: Cytochrome P450 Family 2 Subfamily C Member 19 (CYP2C19) small molecule antagonists: luciferase reporter qHTS assay (AID 1671197); note: nearly all actives have a fitted effect of over 65% in size; note: potency is the fitted concentration of half-maximal effect; for activity change, negative = inhibition: series mostly up to about 120 µM
# Outline: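 First, compounds are pinned into enzyme-substrate mix and held 10 min at room temperature. Second, NADPH regeneration solution is added and plates incubate 1 h at 37C. Third, detection reagent is added and luminescence read after 20 min.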
# [8] = molecular target: Cytochrome P450 2C9 (Homo sapiens) (UniProt P11712); assay: Cytochrome P450 Family 2 Subfamily C Member 9 (CYP2C9) small molecule antagonists: luciferase reporter qHTS assay (AID 1671198); note: nearly all actives have a fitted effect of over 50% in size; note: potency is the fitted concentration of half-maximal effect; for activity change, negative = inhibition: series mostly up to about 120 µM
# Outline: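 CYP2C9 activity was measured with a P450-Glo proluciferin substrate. Enzyme–substrate mix was held with compound for 10 min at room temperature, then NADPH regeneration solution was added for 1 h at 37C. Luciferin product was read as luminescence.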
# [9] = molecular target: Cytochrome P450 1A2 (Homo sapiens) (UniProt P05177); assay: Cytochrome P450 Family 1 Subfamily A Member 2 (CYP1A2) small molecule antagonists: luciferase reporter qHTS assay (AID 1671199); note: nearly all actives have a fitted effect of over 50% in size; note: potency is the fitted concentration of half-maximal effect; for activity change, negative = inhibition: series mostly up to about 120 µM
# Outline: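 Enzymatic CYP1A2 assay, human, luminescent: 10 min compound–enzyme–substrate preincubation, 1 h NADPH-dependent turnover, 20 min detection step, room temperature throughout. Reduced light indicates lower CYP1A2 activity.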
# [10] = molecular target: Voltage-gated inwardly rectifying potassium channel KCNH2 (Homo sapiens) (UniProt Q12809); assay: Human Ether-a-go-go-Related Gene (hERG) channel small molecule antagonists: fluorescence cell-based qHTS assay (AID 1671200);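 note: hERG-expressing U2OS cells given a thallium stimulus after FluxOR II dye loading; series mostly up to about 77 µM; nearly all actives have a fitted effect of over 50% in size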
# Outline: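 Read-out: thallium influx as a surrogate for potassium, tracked as fluorescence (480 nm ex/540 nm em) every second for 2 min after Stimulus Buffer addition in dye-loaded hERG-U2OS cells.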
# [11] = molecular target: Cytochrome P450 3A4 (Homo sapiens) (UniProt P08684); assay: Cytochrome P450 Family 3 Subfamily A Member 4 (CYP3A4) small molecule antagonists: luciferase reporter qHTS assay (AID 1671201); note: nearly all actives have a fitted effect of over 50% in size; note: potency is the fitted concentration of half-maximal effect; for activity change, negative = inhibition: series mostly up to about 120 µM
# Outline: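 Luminescent readout (RLU) proportional to CYP3A4 activity, from luciferin generated off a proluciferin substrate. Enzyme–substrate mix plus compound 10 min at room temp, NADPH regeneration 1 h, detection reagent 20 min.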
# [12] = molecular target: Nuclear receptor subfamily 1 group I member 2 (Rattus norvegicus) (UniProt Q9R1A7); assay: Rat pregnane X receptor (rPXR) activation by small molecules, qHTS assay (AID 1346983); conditions: rPXR luciferase reporter cells, One-Glo luminescence, 24 h; stronger effect = higher value; note: nearly all actives have a fitted effect of over 20% in size
# Outline: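 Cell-based rPXR luciferase reporter assay, 2,000 cells per well, rested 5hr at 37 C before compound addition in DMSO, then 24 hr at 37 C. One-Glo reagent was added and luminescence read after 30 min at room temperature.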
# [13] = molecular target: Nuclear receptor subfamily 1 group I member 2 (Homo sapiens) (UniProt O75469); assay: CYP3A4 induction through human pregnane X receptor (PXR) by small molecules, qHTS assay (AID 1346984); note: nearly all actives have a fitted effect of over 40% in size
# Outline: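 Readings come from a luciferase reporter: DPX-2 cells, which are HepG2 cotransfected with PXR and a CYP3A4-promoter construct, were exposed to test compounds for 24 h at 37C before One-Glo detection.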
# [14] = molecular target: Nuclear receptor subfamily 1 group I member 2 (Homo sapiens) (UniProt O75469); assay: Human pregnane X receptor (PXR) activation by small molecules, qHTS assay (AID 1346985); note: nearly all actives have a fitted effect of over 40% in size
# Outline: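 DPX-2 cells (HepG2 co-transfected with a PXR response element and a CYP3A4-promoter luciferase construct) were seeded at 2,000 per well, rested 5 hr at 37C, then exposed to DMSO-dissolved compounds for 24 hr. Activation was read as luciferase luminescence.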
# [15] = molecular target: Cytochrome P450 2D6 (Homo sapiens) (UniProt P10635); assay: Cytochrome P450 Family 2 Subfamily D Member 6 (CYP2D6) small molecule antagonists: luciferase reporter qHTS assay (AID 1671196); note: nearly all actives have a fitted effect of over 50% in size; note: potency is the fitted concentration of half-maximal effect; for activity change, negative = inhibition: series mostly up to about 120 µM
# Outline: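 Each well received CYP2D6 with its proluciferin substrate and chemical, sat 10 min, then got NADPH regeneration solution for 1 h at room temperature. Luminescence in RLU served as the activity measure.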
# Chain of Nuclear receptor subfamily 1 group I member 2 (Rattus norvegicus) (Q9R1A7 whole entry, looked up): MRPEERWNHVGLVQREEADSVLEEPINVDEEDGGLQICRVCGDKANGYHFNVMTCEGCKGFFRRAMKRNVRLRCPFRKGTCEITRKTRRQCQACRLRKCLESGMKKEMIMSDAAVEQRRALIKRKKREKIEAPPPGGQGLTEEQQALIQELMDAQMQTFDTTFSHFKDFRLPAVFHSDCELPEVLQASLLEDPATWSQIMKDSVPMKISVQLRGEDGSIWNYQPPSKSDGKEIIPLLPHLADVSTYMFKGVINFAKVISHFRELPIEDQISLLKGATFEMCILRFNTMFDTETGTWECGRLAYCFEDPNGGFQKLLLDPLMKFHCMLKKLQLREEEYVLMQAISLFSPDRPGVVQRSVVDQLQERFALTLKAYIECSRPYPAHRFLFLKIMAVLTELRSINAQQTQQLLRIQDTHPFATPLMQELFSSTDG
# Chain of Voltage-gated inwardly rectifying potassium channel KCNH2 (Homo sapiens) (Q12809 whole entry, looked up): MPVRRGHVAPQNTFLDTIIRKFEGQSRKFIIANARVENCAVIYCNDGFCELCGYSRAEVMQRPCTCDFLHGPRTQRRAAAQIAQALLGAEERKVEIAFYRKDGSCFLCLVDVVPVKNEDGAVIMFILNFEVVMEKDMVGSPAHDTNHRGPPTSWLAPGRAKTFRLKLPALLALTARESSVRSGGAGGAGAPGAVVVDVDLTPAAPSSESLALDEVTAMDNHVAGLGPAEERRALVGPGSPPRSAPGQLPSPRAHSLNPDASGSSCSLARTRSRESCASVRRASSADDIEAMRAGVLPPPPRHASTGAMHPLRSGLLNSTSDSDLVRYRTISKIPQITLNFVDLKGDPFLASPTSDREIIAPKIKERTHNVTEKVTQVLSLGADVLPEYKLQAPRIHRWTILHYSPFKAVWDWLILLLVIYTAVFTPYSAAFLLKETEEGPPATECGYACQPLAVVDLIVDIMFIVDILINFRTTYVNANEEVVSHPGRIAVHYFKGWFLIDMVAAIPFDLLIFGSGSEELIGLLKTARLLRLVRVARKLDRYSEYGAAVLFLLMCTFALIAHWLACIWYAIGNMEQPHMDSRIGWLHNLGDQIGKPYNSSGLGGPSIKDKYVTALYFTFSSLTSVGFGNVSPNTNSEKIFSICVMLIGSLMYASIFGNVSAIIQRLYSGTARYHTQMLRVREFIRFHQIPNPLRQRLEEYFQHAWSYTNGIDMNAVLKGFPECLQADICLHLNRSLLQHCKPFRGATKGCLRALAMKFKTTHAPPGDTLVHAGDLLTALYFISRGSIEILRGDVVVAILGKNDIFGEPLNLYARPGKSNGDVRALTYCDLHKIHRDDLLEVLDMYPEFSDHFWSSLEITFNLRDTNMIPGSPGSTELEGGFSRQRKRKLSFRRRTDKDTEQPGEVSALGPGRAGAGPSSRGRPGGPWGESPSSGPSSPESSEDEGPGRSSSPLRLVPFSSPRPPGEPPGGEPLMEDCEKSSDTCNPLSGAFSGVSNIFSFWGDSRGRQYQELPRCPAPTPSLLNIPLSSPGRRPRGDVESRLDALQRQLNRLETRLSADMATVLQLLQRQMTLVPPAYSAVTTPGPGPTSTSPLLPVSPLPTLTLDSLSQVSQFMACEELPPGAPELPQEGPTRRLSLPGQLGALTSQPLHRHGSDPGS
# Chain of Cytochrome P450 2C9 (Homo sapiens) (P11712 whole entry, looked up): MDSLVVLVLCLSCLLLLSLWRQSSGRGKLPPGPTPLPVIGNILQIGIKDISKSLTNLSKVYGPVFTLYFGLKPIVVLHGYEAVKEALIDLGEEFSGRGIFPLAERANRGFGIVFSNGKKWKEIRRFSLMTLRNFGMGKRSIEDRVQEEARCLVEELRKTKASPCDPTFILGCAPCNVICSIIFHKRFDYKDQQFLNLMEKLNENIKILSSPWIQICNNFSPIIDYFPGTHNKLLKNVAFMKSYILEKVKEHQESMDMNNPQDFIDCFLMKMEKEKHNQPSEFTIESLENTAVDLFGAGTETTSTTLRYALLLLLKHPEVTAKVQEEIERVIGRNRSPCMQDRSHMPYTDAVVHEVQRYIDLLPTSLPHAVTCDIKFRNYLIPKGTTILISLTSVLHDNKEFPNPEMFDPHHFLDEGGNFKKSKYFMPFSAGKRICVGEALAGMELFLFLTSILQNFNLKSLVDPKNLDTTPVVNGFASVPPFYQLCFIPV
# Chain of Cytochrome P450 2C19 (Homo sapiens) (P33261 whole entry, looked up): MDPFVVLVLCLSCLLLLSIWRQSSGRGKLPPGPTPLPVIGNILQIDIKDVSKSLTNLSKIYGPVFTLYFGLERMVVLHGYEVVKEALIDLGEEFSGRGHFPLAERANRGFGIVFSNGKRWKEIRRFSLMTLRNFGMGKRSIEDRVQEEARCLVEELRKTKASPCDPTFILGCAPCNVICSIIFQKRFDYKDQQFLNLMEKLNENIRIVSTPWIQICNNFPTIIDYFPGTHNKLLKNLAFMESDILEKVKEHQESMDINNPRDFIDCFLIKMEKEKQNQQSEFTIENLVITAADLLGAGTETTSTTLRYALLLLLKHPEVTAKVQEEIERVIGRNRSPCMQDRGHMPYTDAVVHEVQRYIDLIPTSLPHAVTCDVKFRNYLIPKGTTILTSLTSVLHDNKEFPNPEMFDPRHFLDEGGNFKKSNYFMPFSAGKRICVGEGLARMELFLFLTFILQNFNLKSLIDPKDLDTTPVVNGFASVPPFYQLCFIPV
# Chain of Cytochrome P450 2D6 (Homo sapiens) (P10635 whole entry, looked up): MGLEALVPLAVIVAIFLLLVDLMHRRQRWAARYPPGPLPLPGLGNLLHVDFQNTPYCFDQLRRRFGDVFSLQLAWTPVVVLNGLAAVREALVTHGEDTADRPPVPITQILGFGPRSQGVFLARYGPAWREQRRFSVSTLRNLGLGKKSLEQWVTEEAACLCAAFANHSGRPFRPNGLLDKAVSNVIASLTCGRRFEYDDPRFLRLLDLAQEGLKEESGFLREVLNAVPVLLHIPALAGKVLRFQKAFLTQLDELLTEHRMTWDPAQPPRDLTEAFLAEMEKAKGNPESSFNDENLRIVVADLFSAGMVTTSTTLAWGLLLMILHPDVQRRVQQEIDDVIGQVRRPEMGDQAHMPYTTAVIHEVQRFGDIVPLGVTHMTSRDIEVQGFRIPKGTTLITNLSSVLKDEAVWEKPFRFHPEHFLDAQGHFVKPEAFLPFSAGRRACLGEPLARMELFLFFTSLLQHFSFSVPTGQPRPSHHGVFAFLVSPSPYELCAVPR
# Chain of Cytochrome P450 1A2 (Homo sapiens) (P05177 whole entry, looked up): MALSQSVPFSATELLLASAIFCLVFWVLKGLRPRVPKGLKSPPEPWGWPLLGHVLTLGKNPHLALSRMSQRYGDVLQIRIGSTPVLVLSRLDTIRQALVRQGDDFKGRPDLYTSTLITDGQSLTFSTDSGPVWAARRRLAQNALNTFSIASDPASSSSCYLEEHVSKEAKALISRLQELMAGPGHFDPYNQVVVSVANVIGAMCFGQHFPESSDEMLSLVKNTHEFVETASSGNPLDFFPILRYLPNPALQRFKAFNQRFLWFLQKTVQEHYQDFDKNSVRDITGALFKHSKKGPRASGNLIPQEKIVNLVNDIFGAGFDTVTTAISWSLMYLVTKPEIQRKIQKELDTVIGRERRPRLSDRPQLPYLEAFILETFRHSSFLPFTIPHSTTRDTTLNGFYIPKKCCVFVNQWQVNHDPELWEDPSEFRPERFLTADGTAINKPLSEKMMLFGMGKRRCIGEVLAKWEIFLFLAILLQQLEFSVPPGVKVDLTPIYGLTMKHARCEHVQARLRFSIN
# Chain of Nuclear receptor subfamily 1 group I member 2 (Homo sapiens) (O75469 whole entry, looked up): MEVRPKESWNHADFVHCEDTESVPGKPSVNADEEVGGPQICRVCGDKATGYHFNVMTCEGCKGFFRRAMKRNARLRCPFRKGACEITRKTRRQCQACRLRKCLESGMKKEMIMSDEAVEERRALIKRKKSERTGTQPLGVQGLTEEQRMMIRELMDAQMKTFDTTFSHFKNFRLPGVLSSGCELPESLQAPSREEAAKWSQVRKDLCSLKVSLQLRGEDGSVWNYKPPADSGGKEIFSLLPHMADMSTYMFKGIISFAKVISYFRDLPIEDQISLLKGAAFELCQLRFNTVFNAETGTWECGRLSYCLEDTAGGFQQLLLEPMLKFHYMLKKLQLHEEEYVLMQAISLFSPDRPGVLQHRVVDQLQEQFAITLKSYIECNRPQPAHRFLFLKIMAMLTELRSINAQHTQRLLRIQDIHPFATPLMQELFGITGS
# Chain of Cytochrome P450 3A4 (Homo sapiens) (P08684 whole entry, looked up): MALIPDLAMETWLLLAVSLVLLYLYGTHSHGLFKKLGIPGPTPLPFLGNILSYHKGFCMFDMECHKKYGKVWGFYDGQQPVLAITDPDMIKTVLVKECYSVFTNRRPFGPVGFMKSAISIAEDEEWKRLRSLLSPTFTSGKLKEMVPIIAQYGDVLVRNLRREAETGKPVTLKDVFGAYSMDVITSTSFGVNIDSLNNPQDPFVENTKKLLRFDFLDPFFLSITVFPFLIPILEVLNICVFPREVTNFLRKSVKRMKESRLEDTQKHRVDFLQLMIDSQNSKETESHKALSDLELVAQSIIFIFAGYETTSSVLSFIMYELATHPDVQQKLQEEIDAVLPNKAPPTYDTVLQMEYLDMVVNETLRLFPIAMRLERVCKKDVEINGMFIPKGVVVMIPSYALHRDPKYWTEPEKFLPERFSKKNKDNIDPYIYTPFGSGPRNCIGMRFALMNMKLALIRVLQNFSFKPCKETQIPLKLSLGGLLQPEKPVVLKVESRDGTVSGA
SMILES,Potency [1],Potency [2],Potency [3],Potency [4],Potency [5],Potency [6],Potency [7],Potency [8],Potency [9],Potency [10],Potency [11],max activation [12],Potency [13],outcome [14],Potency [15],"activity change, negative = inhibition [7]","activity change, negative = inhibition [8]","activity change, negative = inhibition [11]"
CC/C=C(\C(=O)N[C@@H]1C(=O)N2C(C(=O)OCOC(=O)C(C)(C)C)=C(COC(N)=O)CS[C@H]12)c1csc(N)n1,inactive,inactive,inactive,inactive,inactive,inactive,19.5 µM (active),12.3 µM (active) and 7.76 µM (active),27.5 µM (active) and inactive,inactive,,,,,,,,
CC(O)CNCC(C)O (stereo not drawn),inactive,inactive,inactive,inactive,inactive,61.5 µM (active) and inactive,20.1 µM (active) and 71 µM (active),35.8 µM (active) and inactive,inactive,inactive,31.9 µM (active) and inactive,,,,,,,
NC1CCCCC1N (stereo not drawn),inactive,inactive,inactive,inactive,inactive,,,,,inactive,,,,,,,,
OCc1ccc(Cl)cc1Cl,inactive,inactive,,inactive,inactive,inactive,inactive,inactive,39.9 µM (active),inactive,inactive,-2.12% (inactive),inactive,inactive,,,,
COc1ccc([C@@H]2CC(=O)c3c(O)cc(O[C@@H]4O[C@H](CO[C@@H]5O[C@@H](C)[C@H](O)[C@@H](O)[C@H]5O)[C@@H](O)[C@H](O)[C@H]4O)cc3O2)cc1OC,inactive,inactive,inactive,inactive,inactive,inactive,inactive,,inactive,inactive,inactive and 21.7 µM (active),,,,,,,
Nc1cccc(C(F)(F)F)c1,inactive,inactive,inactive,inactive,inactive,inactive,inactive,inactive,inactive,inactive,inactive,,,,,,,
COc1ccccc1[N+](=O)[O-],inactive,inactive,inactive,inactive,inactive,inactive,inactive and 35.6 µM (active),inactive,,inactive,inactive,,,,inactive,,,
O=C1OC(=O)c2c(Cl)c(Cl)c(Cl)c(Cl)c21,inactive,inactive,inactive,inactive,inactive,inactive,,inactive,inactive,inactive,inactive,,,,inactive,,,
CCCCCCCCCCCCCC(=O)O,inactive,inactive,inactive,inactive,inactive,inactive,inactive,inactive,inactive and 71 µM (active),inactive,inactive,,,,,,,
CO[Si](CCCNCCN)(OC)OC,31.6 µM (active) and inactive,inactive,5.53 µM (active) and inactive,27.7 µM (active) and inactive,62 µM (active) and inactive,13.9 µM (active) and inactive,inactive,inactive,,inactive,inactive,,,,inactive,,,
O=[N+]([O-])c1cc(C(F)(F)F)ccc1Cl,inactive,inactive,inactive,inactive,inactive,inactive,inactive,inactive,inactive,inactive,inactive,,,,,,,
Cc1ccc([N+](=O)[O-])cc1N,inactive,inactive,inactive,inactive,inactive,inactive,35.5 µM (active) and 44.8 µM (active),,11.2 µM (active) and 8.94 µM (active),inactive,,,,,35.5 µM (active) and 39.9 µM (active),,,
CCn1cc(C(=O)O)c(=O)c2cc3c(cc21)OCO3,inactive,inactive,,inactive,inactive,inactive,51 µM (active),,,inactive,,,,,inactive,-7.51% [at 23.6 µM] (inactive),4.54% [at 23.6 µM] (inactive),-0.272% [at 23.6 µM] (inactive)
NCCNCCNCCN,inactive,inactive,inactive,inactive,inactive,,,,,inactive,,-2.83% (inactive),,,,,,
COCN(COC)c1nc(N(COC)COC)nc(N(COC)COC)n1,inactive,inactive,inactive,inactive,,54.5 µM (active),,,inactive,inactive,inactive,,,,,,,
CN=C(NC#N)NCCSCc1nc[nH]c1C,inactive,inactive,inactive,inactive,inactive,,22.2 µM (active) and 34.7 µM (active),19.8 µM (active) and 15.5 µM (active),inactive,inactive,,,,,,,,
Cc1ccccc1Cl,inactive,inactive,inactive,inactive,inactive,inactive,inactive,,inactive,inactive,inactive,,,,inactive,,,
Oc1ccc(Cc2ccccc2O)cc1,inactive,inactive,inactive,inactive,inactive,61.9 µM (active),36 µM (active) and 39.9 µM (active),,inactive,inactive,inactive,,,,,,,
CC(C)(C)NC[C@H](O)COc1nsnc1N1CCOCC1,inactive,inactive,inactive,inactive,inactive,,inactive,inactive,,inactive,,,,,,,,
OC[C@H]1O[C@@H](Oc2ccc(O)cc2)[C@H](O)[C@@H](O)[C@@H]1O,inactive,inactive,,inactive,inactive,inactive,inactive,inactive,inactive,inactive,inactive,-0.143% (inactive),,inactive,inactive,,,

# Source: PubChem BioAssay (Tox21)
